# Assay outcomes deposited in PubChem by several laboratories.
# Calpain2 inh: blocks pig calpain II enzyme activity; purified calpain II, fluorogenic peptide substrate, 30 min; inhibition, % at 16 µM; 220,000 tested, 0.37% active;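 active means inhibition above about 50%, limit read from the data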
# ROMK mod: human ROMK K+ channel modulation, primary screen. P48048. Tet-inducible ROMK, thallium flux fluorescence; actives lie on both sides. B-score at 10 µM. 130,000 tested, 2% active. AID 1918;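 active means signal ratio slope over the read window, or its plate-corrected B-score, at least 3 SD from the plate mean, either direction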;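 further: B-score of the F/F0 ratio slope over 7 to 12 s after thallium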
# L929 necroptosis: blocks zVAD induced death of L929 cells | L929 zVAD necroptosis rescue, ATP luminescence, 24 h; with zVAD 60 µM | viability rescue, % at 10 µM | 220,000 tested, 0.38% active;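 active means activation, scaled between plate controls, above about 75%, limit read from the data; inactive means activation under that limit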;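 further: 0% = zVAD with DMSO and 100% = DMSO alone without zVAD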
# 14-3-3 Bad PPI: disrupts binding of bovine 14-3-3 zeta to phospho-Bad peptide; TR-FRET 14-3-3zeta/Dy647-pBad peptide displacement, 1 h; inhibition, % at 21.7 µM; 220,000 tested, 0.71% active; AID 781;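 active means inhibition above about 70%, limit read from the data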;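 further: 0% = full 14-3-3 plus peptide FRET controls and 100% = background without 14-3-3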
# Target sequence (P63103 whole entry, looked up): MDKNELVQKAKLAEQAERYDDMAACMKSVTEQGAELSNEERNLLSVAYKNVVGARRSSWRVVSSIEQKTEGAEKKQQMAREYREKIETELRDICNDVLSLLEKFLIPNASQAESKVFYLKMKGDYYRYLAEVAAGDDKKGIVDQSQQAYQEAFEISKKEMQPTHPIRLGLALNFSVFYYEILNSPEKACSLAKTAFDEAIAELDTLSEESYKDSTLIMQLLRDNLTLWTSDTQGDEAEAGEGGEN
# TNF necrop inh: TNF-alpha cell death inhibition in Jurkat FADD-/- cells. Jurkat FADD-/- TNF necroptosis rescue, ATP luminescence, 24 h; 0 = TNF only, 100 = no-TNF cells. activation (protection from cell death), % at 10 µM. 220,000 tested, 0.068% active. AID 463075;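 active means activation, meaning protection from cell death, of at least 50% relative to plate controls; inactive means activation below 50%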;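 further: necroptosis triggered by 40 ng/mL TNF-alpha added together with compound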
# HMGR II inh: E. faecalis class II HMG-CoA reductase inhibition; purified E. faecalis HMGR, NADPH absorbance 340 nm kinetic; inhibition, % at 10 µM; 190,000 tested, 0.41% active; AID 1066;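 active means inhibition above a set limit, the median over all tested compounds plus 3 SD, cut at about 9.5% in these data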;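 further: enzyme runs in reverse so mevalonate oxidation gives rising NADPH absorbance; 0% = complete reaction with DMSO and 100% = background rate lacking mevalonate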
# Starred values were filed as active, the others as inactive; i = inactive; / = not tested or not shown; [ ] = remark or other dose. Shown are actives, neighbours in structure and some others; about 3% of the full set was active somewhere.
SMILES,Calpain2 inh,ROMK mod,L929 necroptosis,14-3-3 Bad PPI,TNF necrop inh,HMGR II inh
CN(Cc1c(O)ccc2c1oc(=O)c1ccccc12)C1CCCCC1,19,-0.95,2,87*,4,-2
Cn1nc(C(F)(F)F)c2cc(NC(=O)OCc3ccc(C(C)(C)C)cc3)sc21,33,0.0038,2,5,2,2
COc1ccc(NC(=O)COc2ccc(/C=N/NC(=O)c3cccnc3)cc2OC)cc1,-38,/,0,-20,2,-6
COCCn1c(SCC(=O)Nc2ccc(S(=O)(=O)N(C)C)cc2)nc2ccccc21,19,0.016,0,-2,3,-1
O=C(N/N=C1\CCc2ccccc21)c1ccc(O)cc1,13,0.66,4,-8,-1,12*
O=c1nc(/C=C/c2cccn2-c2ccc([N+](=O)[O-])cc2)cc(C(F)(F)F)[nH]1,-52,0.27,2,12,-1,-4
COC(=O)c1ccc(=O)c2nc3/c(=C/O)c(O)cc(=O)c3[nH]c12,-58,0.24,3,73*,-11,/
CC(=O)Nc1ccc(Nc2c([N+](=O)[O-])c(=O)n(-c3ccccc3)c3ccccc23)cc1,10,/,1,-3,1,7
Oc1ccc(C2=Nn3c(nnc3-c3ccco3)SC2)cc1O,1,/,18,10,-10,12*
COc1ccc(C2Nc3ccccc3C(=O)N2NS(=O)(=O)c2ccc(C)cc2)cc1 (centres undefined),-441,-0.48,2,-4,-1,13*
C=CCOC(=O)c1cc(-c2ccc(/C=C3\C(=O)NC(=O)C(C#N)=C3C)o2)ccc1Cl,-113,0.95,0,92*[fluorescence artefact?],-4,0
CCn1cc(C(=O)NCC(=O)OC)c2cc(OC)c(OC)cc2c1=O,0,/,0,13,1,-1
CCN1C(=O)C(CC(=O)Nc2ccc(F)cc2)N(Cc2ccc3c(c2)OCO3)C1=S (centres undefined),16,-1.8,2,-2,1,-2
CCC(Cc1ccccc1)NC(=O)CSc1ccsc1[N+](=O)[O-] (centres undefined),16,0.32,1,-8,1,-6
CCSc1sccc1C1C(C#N)=C(N)N(c2cccnc2)C2=C1C(=O)CCC2 (centres undefined),6,/,0,90*,5,2
CCC(C)Sc1nc2c(c(=O)[nH]c(=O)n2C)n1CCc1ccccc1 (centres undefined),16,/,0,-11,-3,-9
CCN(c1ccccc1)S(=O)(=O)c1ccc(Cl)c(NC(=O)CSc2ncn[nH]2)c1,31,-0.61,0,0,3,4
Cc1cccn2cc(-c3ccc(S(=O)(=O)N4CCCCC4)cc3)nc12,i,-2.1,2,-1,2,10*
CC(=O)Nc1nc(C)c(-c2csc(Nc3ccc(O)cc3)n2)s1,24,/,77*,-7,1,-2
COc1ccc(N2CCN(C(=O)c3cc(N4C(=O)C5C6CCC(C6)C5C4=O)ccc3Cl)CC2)cc1 (centres undefined),-8,-2.3,0,-16,2,-3
Cc1cc(OCC(=O)O)c2cccc(C)c2n1,-23,0.06,0,77*,0,-2
CCCCCCCCCCCNC(=O)c1ccoc1C,-18,-0.5,0,6,-3,-5
Cn1c2c(c(=O)n(C)c1=O)C1c3cc(Cl)ccc3OCC1CO2 (centres undefined),-26,/,0,-17,1,0
NNC(=O)c1csc(-c2ncc(C(F)(F)F)cc2Cl)n1,27,/,0,0,-1,/
CCOC(=O)C(CC)Sc1ccc2nnc(CCNS(=O)(=O)c3ccccc3)n2n1 (centres undefined),12,0.012,0,2,0,3
SMILES,Calpain2 inh,ROMK mod,L929 necroptosis,14-3-3 Bad PPI,TNF necrop inh,HMGR II inh
Fc1ccc(-n2cc(-c3ccccc3)c3c(N4CCOCC4)ncnc32)cc1,-2,-0.79,0,-9,-10,7
COc1ccccc1/C=C/C=N/N1CCN(Cc2ccc(Cl)cc2)CC1,25,-0.45,0,74*,-2,-4
COc1ccccc1C/C(N)=N/OC(=O)c1ccc(C)c([N+](=O)[O-])c1,8,/,0,-4,-3,0
CC1CC(C)CN(CC(C)(C)NS(=O)(=O)c2ccccc2)C1 (centres undefined),22,/,0,77*,-3,-5
O=C1S/C(=C\c2ccc(O)c([N+](=O)[O-])c2)C(=O)N1Cc1cccc([N+](=O)[O-])c1,14,/,1,7,-1,6
CCOC(=O)c1cc(-c2cccc([N+](=O)[O-])c2)n[nH]1,13,-0.47,1,81*,-1,2
CC(NC(=O)C(=O)NN=C1CCCCCCCCCCC1)c1ccccc1 (centres undefined),2,/,0,3,-3,-1
CC(=O)Nc1cccc(C(=O)OC(C(=O)c2ccc(C)c(C)c2)c2ccccc2)c1 (centres undefined),-8,/,83*,-4,-9,4
CC1(C)CC(=O)C(N=Nc2cccc(F)c2C#N)=C(O)C1,10,-0.2,0,-2,-1,/
COC(=O)c1sccc1N(C)S(C)(=O)=O,-11,0.45,0,-5,0,-8
O=C1S/C(=C\c2ccc(O)c([N+](=O)[O-])c2)C(=O)N1c1ccccc1Cl,22,-3.6*,-2,-4,-1,1
c1ccc(Nc2ncnc3c2oc2ccccc23)cc1,19,/,0,71*,-2,-10
Cc1ccnc(NC(=O)c2cccs2)c1,23,/,0,86*,-2,1
CC(C)(CO)NCc1ccccc1OCC(=O)Nc1ccccc1,17,0.00071,0,3,0,7
CCN1CCN(C2=CC3=CC(=C(C#N)C#N)CCC3CC2)CC1 (centres undefined),61*,/,-1,-3,1,-4
CCN(CC)C(=S)NC(=O)c1cccnc1,-21,0.51,0,-13,1,18*
Cc1[nH]c(=O)c(C(=O)/C=C/c2ccccc2F)c2c1CCCC2,-2,-2.2,92*,9,-21,1
O=C(Cc1ccc([N+](=O)[O-])cc1)Nc1ccc(Cl)cc1,-72,-1.3,1,-2,6,-2
CC1(C)CC(=O)c2cc(C(=O)N3CCN(CCO)CC3)c(=O)n(-c3ccc(Cl)cc3)c2C1,-11,-0.037,0,7,0,11*
Cc1ccc(NC(=O)CCN2CCN(C/C=C/c3ccccc3)CC2)cc1,-15,/,2,33,-1,0
CC(O)CNCCCOc1ccc(Cl)cc1C(C)(C)C (centres undefined),9,-3.1,4,40,1,0
Cn1cc([N+](=O)[O-])c(C(=O)Nc2cc(Oc3cccnc3)cc([N+](=O)[O-])c2)n1,59*,-0.094,69,74*,-16,1
Cc1ccc(CSc2nnc(SCC(=O)N/N=C/c3ccccc3OCC(=O)O)s2)cc1,3,0.35,1,10,-4,/
COc1ccc(-c2c(C)nn(Cc3ccccc3)c2N)cc1,12,/,0,86*,0,-2
CC(=O)N/N=C/c1cc(C(C)C)cc(/C=N/NC(C)=O)c1O,i,-3.3*,8,-22,1,-1
